# Laboratory results as given in PubChem BioAssay (NCI).
# About 83,000 compounds went through this panel and 20% of them were active in at least one assay; those are over-represented in the sample as a whole.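 Compound tested at a single concentration for 48 hours in 96-well plates; a percent growth value below 10 was scored as active.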 Active and inactive are the calls of the source.
# Test system: SK-MEL-28 melanoma
# Assay: NCI-60 one-dose screen, 48 h (100 = growth as untreated, 0 = no growth, -100 = all killed)
# Conditions: 10 µM unless noted
# Method: Growth inhibition of the SK-MEL-28 human tumor cell line is measured as a screen for anti-cancer activity. Cells are grown in 96 well plates and exposed to the test compound for 48 hours. Compounds are tested at a single concentration, which is 10^-5 M for most compounds. The reported endpoint is percent growth (GI% or GIPRCNT), where numbers from 0 - 100% represent growth inhibition, and numbers from -100% - 0 represent cell death. For example, a value of 40 represents 60% growth inhibition. A value of 0 means no net growth occurred over the course of the experiment. A value of -40 indicates 40% of cells at the beginning of the experiment died by the end of the experiment. A value of -100 means all cells are dead at the end of the experiment.
# NCI-60 Human Tumor Cell Lines Screen was performed using the standard one-dose NCI protocol, which is described in more detail at https://dtp.cancer.gov/discovery_development/nci-60/default.htm.
# Compounds with GIPRCNT values below 10 were considered active. Activity score was based on GIPRCNT using the following formula: […]
# Score is 0 for GIPRCNT values of 100 or above, 50 for GIPRCNT values of 0, and 100 for GIPRCNT values of -100.
row,SMILES,growth
1,NC(=O)c1cnc(Nc2cccc(N)c2)nc1NCCCNC(=O)C1CCC1,92% (inactive)
2,Cc1ccc(S(=O)(=O)OCCCOS(=O)(=O)c2ccc(C)cc2)cc1,109% (inactive)
3,COc1ccc(Cn2cc(C(=O)N=Nc3c(O)[nH]c4c(C)cccc34)nn2)cc1,94.9% (inactive)
4,Ic1ccccc1I,108% (inactive)
5,COc1ccc(Cn2cc3c(c2-c2ccccc2)CCc2cnoc2-3)cc1,56.4% (inactive)
6,CC(C)CCN(CCC(C)C)CC(O)c1cc2c(c3ccccc13)CCCC2 (stereo not given),94.7% (inactive)
7,C=C1C(=O)O[C@H]2[C@H]1CC/C(COC(=O)CSCSCC(=O)OC/C1=C/CC[C@@]3(C)O[C@H]3[C@H]3OC(=O)C(=C)[C@@H]3CC1)=C\CC[C@@]1(C)O[C@@H]21,-4.58% (active)
8,CN1CCN(c2ccc(NC(=O)c3cncnc3Nc3ccc(OCc4cccc(F)c4)c(Cl)c3)cc2)CC1,81.1% (inactive)
9,N#Cc1cncc(-c2ccc3ncnc(Nc4cccc(Cl)c4)c3c2)c1,81.8% (inactive)
10,COc1ccc2c(c1)/C(=N/c1n[nH]c(=S)s1)C(=O)N2,107% (inactive)
11,COc1cc(/C=N/Nc2ccc(Br)cc2)cc(OC)c1OC,82.1% (inactive)
12,O=C(Nc1ccccc1[N+](=O)[O-])c1ccc(Cl)c(Cl)c1,105% (inactive)
13,CCNc1ccc(-c2nc3ccccc3n3cccc23)cc1,86.5% (inactive)
14,Cn1cc(-c2ccc(-c3cn(C)c4ccc(Cl)cc34)[nH]2)c2cc(Cl)ccc21,-52.9% (active)
15,CC1(C)[C@@H](O[C@@H]2OC[C@@H](O[C@@H]3O[C@H](CO)[C@@H](O)[C@H](O)[C@H]3O[C@@H]3OC[C@@H](O)[C@H](O)[C@H]3O)[C@H](O)[C@H]2O[C@@H]2O[C@H](CO)[C@@H](O)[C@H](O)[C@H]2O)CC[C@]2(C)[C@H]3CC[C@]45OC[C@@]6(CC[C@](C)(C=O)C[C@H]64)[C@H](O)C[C@@]5(C)[C@]3(C)CC[C@@H]12,-76.4% (active)
16,O=C(NNC(=O)c1nc2cc(F)ccc2n2cccc12)c1cnccn1,36.4% (inactive)
17,CN1CCN(c2ccc3nc4c(nc3c2C(F)(F)F)C(=O)c2ncccc2C4=O)CC1,5.49% (active)
18,Cn1c2c(c3ccc(Cl)c(Cl)c31)C(C#N)C(C)(C)NC2=O (stereo not given),105% (inactive)
19,O=C(Nc1ccccc1O)c1ccc(CNC(=O)c2ccsc2Nc2ccnc(C(F)(F)F)c2)cc1,51.3% (inactive)
20,COc1ccc(N2CCC(=S)NC2=S)cc1,113% (inactive)

row,SMILES,growth
1,N[C@H]1CCC[C@@H]1NCCCCN1C(=O)c2cccc3cc([N+](=O)[O-])cc(c23)C1=O,93.6% (inactive)
2,CC(=O)ON1CCCC(P(=O)(OCCSC(=O)C(C)(C)C)OCCSC(=O)C(C)(C)C)C1=O (stereo not given),30.7% (inactive)
3,COc1ccc(NC(=O)Nc2ccc(OCCCCCC(=O)NO)cc2)cc1,103% (inactive)
4,CCOC(=O)c1c(C)nc2ccccc2c1/C=C/c1ccccc1,102% (inactive)
5,N#Cc1c(-c2ccccc2)nc(SCc2nnc(-c3ccc(Cl)cc3)o2)[nH]c1=O,110% (inactive)
6,C=C(c1ccc(OC)c(/C=C/C(=O)c2ccc3c(c2)OCO3)c1)c1cc(OC)c(OC)c(OC)c1,11.5% (inactive)
7,O=C1Nc2ccccc2/C1=C/c1cccn1C(=O)c1ccc(Cl)s1,113% (inactive)
8,Cc1ccc(C(=O)Nc2cccc(C#Cc3cccc4[nH]nc(N)c34)c2)cc1C(F)(F)F,41.7% (inactive)
9,COc1cc(C(=O)c2c(-c3ccccc3)oc3c(OC)cccc23)cc(OC)c1OC,59.9% (inactive)
10,C=C(CNCCc1ccc(O)cc1)[C@@H]1CC[C@]2(CO)CC[C@]3(C)[C@H](CC[C@@H]4[C@@]5(C)CCC(=O)C(C)(C)[C@@H]5CC[C@]43C)[C@@H]12,-10.8% (active)
11,Cc1ccc2c(-n3nc(C#N)c(C#N)c3N)cc(=O)[nH]c2c1,94.1% (inactive)
12,Cc1ccnc(Nc2ccc([N+](=O)[O-])c(NCCN3CCOCC3)n2)c1,72% (inactive)
13,CCOC(=O)c1cnc2c(N=Nc3ccc(OC)cc3)c(N)nn2c1N,114% (inactive)
14,COc1ccc(/C=C(/C(=O)n2cnnn2)c2cc(OC)c(OC)c(OC)c2)cc1,43.8% (inactive)
15,Oc1c(CN2CCCC2)cc(CSCc2ccccc2)c2cccnc12,23.8% (inactive)
16,Nc1nc(N)c(N=Nc2ccccc2)c(-c2ccccc2)n1,76.2% (inactive)
17,O=S(=O)(Oc1ccc(Br)cc1)c1ccc(Cl)cc1,103% (inactive)
18,CCO/C=N/C1=C(C#N)C(c2ccc(F)cc2)c2sc3c(F)cccc3c2O1 (stereo not given),60.4% (inactive)
19,Cc1ccc(-c2nc(N3CCNCC3)c3oc(-c4ccc(C)cc4)nc3n2)cc1,83.6% (inactive)
20,O=P(O)(O)OCC1OC(n2cnc3c(NCc4ccco4)ncnc32)C(O)C1O (stereo not given),87% (inactive)
